# Key:
# Test in all cases: DAPPL (digital affinity profiling via proximity ligation, sequencing); 10 mM Tris-HCl pH 7.5, 50 mM NaCl, 1 mM DTT, 4% glycerol, room temperature, 30 min; GST-TFs on glutathione beads, 16-mer random dsDNA library, 0.1% formaldehyde crosslink after washing; high values mean tight binding
# FLI1 = molecular target: T1, FLI1 (Homo sapiens, UniProt Q01543 1-452); conditions: protein: recombinant; tags: N-terminal GST; dsDNA, one strand shown
# T1 sequence: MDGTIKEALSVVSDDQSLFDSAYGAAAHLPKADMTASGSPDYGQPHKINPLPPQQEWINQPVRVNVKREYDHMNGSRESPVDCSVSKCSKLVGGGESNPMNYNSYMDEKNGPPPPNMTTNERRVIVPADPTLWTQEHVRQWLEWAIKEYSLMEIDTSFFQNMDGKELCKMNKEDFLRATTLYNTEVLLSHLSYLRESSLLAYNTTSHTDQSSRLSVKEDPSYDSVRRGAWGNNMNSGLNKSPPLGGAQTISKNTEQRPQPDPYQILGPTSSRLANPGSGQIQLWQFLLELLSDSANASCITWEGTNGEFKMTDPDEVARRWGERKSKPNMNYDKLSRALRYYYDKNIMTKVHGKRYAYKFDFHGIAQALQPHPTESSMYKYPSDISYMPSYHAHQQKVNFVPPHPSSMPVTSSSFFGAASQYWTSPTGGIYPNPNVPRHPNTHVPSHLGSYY
# In short: (§1)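 Human transcription factors fused to GST were expressed in yeast, captured on glutathione beads, given DNA barcodes and pooled with a GST-only negative control. Pools were incubated with 200 nmole of a 16-mer random double-stranded DNA library in Tris/NaCl/DTT/glycerol buffer at room temperature for 30 min. They were then washed, crosslinked with 0.1% formaldehyde, proximity-ligated (BsaI/T4 ligase, 1 h, 37 °C), PCR-amplified and sequenced on an Illumina NextSeq500. Binding signal is each 6-mer's read frequency for a factor divided by its frequency for the GST control.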
# ELK1 = molecular target: T2, ELK1 (Homo sapiens, UniProt P19419 1-428); conditions: protein: recombinant; tags: N-terminal GST; dsDNA, one strand shown
# T2 sequence: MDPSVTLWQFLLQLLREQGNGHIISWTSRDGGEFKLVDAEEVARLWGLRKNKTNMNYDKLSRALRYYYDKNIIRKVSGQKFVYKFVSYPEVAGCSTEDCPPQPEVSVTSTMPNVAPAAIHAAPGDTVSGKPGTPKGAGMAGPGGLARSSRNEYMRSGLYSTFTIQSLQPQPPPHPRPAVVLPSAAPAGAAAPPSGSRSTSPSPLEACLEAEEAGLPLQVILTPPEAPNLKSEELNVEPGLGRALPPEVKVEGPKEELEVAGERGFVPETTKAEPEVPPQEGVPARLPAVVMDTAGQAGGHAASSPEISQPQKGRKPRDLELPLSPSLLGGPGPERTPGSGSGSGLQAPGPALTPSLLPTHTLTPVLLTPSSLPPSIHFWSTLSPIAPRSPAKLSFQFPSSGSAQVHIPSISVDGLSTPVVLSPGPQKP
# In short: as §1
# GABPA = molecular target: T3, GABPA (Homo sapiens, UniProt Q06546 1-454); conditions: protein: recombinant; tags: N-terminal GST; dsDNA, one strand shown
# T3 sequence: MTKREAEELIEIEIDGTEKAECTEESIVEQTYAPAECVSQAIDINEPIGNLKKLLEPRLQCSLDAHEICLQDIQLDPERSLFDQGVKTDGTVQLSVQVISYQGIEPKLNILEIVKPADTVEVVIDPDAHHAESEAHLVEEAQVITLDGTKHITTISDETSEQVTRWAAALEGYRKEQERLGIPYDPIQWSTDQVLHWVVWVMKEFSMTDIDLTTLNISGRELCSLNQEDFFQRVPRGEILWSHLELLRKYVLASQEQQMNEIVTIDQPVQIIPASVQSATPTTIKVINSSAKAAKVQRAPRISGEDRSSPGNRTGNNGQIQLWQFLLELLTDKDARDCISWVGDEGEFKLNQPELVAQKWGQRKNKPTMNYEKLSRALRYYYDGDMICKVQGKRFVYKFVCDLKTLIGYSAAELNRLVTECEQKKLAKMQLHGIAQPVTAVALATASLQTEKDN
# In short: as §1
# ERG = molecular target: T4, ERG (Homo sapiens, UniProt P11308 1-479); conditions: protein: recombinant; tags: N-terminal GST; dsDNA, one strand shown
# T4 sequence: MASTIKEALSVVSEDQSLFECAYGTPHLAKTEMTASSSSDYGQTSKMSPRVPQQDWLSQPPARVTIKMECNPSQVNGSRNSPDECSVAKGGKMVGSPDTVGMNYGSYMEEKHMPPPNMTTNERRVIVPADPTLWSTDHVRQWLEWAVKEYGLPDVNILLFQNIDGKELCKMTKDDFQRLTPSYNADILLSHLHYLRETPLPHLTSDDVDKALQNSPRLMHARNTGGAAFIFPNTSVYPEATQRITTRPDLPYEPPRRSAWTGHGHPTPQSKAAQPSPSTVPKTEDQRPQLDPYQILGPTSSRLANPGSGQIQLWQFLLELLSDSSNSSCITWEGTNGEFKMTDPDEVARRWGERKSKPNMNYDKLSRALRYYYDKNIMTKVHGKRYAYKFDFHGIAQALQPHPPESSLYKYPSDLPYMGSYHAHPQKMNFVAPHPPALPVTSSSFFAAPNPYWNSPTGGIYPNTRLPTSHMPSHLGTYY
# In short: as §1
# ELF1 = ELF1 (Homo sapiens, UniProt P32519 1-619); conditions: protein: recombinant; tags: N-terminal GST; dsDNA, one strand shown
# Sequence of ELF1 (P32519 whole entry): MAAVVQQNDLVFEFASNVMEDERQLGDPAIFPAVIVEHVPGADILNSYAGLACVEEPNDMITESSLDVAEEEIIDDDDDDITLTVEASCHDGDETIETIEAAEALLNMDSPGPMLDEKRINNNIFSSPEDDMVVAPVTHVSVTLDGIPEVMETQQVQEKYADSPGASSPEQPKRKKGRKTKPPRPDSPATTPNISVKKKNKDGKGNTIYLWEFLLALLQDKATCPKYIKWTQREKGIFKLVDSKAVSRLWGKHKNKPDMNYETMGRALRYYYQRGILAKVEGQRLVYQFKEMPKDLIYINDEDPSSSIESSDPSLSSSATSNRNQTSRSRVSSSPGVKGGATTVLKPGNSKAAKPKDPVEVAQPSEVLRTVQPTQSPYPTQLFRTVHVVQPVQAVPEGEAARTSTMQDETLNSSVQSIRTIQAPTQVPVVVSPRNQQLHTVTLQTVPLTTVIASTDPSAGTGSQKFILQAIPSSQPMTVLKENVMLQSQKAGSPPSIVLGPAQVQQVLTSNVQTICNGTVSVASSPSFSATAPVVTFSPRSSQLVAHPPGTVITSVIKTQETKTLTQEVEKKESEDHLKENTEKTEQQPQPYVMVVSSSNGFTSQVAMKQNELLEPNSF
# In short: as §1
# EHF = molecular target: T5, EHF (Homo sapiens, UniProt Q9NZC4 1-300); conditions: protein: recombinant; tags: N-terminal GST; dsDNA, one strand shown
# T5 sequence: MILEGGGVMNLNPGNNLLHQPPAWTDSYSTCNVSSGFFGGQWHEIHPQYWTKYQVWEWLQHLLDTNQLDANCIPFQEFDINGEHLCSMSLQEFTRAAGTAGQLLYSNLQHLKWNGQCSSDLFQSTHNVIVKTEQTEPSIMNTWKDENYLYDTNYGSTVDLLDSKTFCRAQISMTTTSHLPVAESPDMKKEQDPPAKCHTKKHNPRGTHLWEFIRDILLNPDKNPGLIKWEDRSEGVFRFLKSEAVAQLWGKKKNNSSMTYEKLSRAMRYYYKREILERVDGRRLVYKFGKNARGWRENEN
# In short: as §1
# SPI1 = SPI1 (Homo sapiens, UniProt P17947 1-270); conditions: protein: recombinant; tags: N-terminal GST; dsDNA, one strand shown
# In short: as §1
# SPIB = SPIB (Homo sapiens, UniProt Q01892 1-262); conditions: protein: recombinant; tags: N-terminal GST; dsDNA, one strand shown
# Sequence of SPIB (Q01892 whole entry): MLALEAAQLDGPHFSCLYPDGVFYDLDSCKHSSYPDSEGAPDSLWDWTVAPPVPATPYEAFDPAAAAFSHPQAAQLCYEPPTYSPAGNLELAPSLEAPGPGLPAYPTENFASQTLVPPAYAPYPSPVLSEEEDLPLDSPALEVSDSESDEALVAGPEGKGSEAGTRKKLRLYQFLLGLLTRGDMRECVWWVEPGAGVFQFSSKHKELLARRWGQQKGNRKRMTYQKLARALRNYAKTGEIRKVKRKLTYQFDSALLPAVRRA
# In short: as §1
# ELK3 = molecular target: T6, ELK3 (Homo sapiens, UniProt P41970 1-407); conditions: protein: recombinant; tags: N-terminal GST; dsDNA, one strand shown
# T6 sequence: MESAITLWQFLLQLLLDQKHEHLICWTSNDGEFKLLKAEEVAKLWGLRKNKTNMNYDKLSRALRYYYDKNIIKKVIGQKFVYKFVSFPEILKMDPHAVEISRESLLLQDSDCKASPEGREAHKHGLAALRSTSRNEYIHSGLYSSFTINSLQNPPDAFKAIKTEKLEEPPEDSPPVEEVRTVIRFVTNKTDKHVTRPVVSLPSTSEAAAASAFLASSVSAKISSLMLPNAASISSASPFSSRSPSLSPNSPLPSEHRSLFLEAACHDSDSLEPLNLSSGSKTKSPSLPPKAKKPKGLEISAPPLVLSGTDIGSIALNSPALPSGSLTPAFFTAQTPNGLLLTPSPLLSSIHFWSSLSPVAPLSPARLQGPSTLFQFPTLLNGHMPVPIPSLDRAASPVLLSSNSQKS
# In short: as §1
# FEV = molecular target: T7, FEV (Homo sapiens, UniProt Q99581 1-238); conditions: protein: recombinant; tags: N-terminal GST; dsDNA, one strand shown
# T7 sequence: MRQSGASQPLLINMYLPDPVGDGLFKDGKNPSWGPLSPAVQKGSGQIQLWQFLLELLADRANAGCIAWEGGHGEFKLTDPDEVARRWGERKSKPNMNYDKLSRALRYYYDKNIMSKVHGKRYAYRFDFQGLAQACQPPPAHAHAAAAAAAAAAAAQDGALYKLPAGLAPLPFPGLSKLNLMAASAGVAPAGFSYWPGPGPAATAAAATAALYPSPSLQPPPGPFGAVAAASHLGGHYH
# In short: as §1
# ETV5 = ETV5 (Homo sapiens, UniProt P41161 1-510); conditions: protein: recombinant; tags: N-terminal GST; dsDNA, one strand shown
# Sequence of ETV5 (P41161 whole entry): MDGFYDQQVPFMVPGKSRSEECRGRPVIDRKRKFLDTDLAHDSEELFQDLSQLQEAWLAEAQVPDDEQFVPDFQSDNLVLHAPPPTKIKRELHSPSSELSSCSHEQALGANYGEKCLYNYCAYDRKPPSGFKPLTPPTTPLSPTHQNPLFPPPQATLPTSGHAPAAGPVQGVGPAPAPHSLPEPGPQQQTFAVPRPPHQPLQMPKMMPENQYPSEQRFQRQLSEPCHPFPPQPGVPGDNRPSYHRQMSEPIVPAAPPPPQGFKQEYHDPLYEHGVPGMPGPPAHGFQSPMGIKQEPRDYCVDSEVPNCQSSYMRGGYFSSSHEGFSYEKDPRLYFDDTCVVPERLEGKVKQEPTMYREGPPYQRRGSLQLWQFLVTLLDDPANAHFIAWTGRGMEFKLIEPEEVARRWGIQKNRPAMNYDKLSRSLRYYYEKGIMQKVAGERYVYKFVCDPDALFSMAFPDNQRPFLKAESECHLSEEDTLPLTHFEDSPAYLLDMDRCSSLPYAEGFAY
# In short: as §1
# HSF1 = HSF1 (Homo sapiens, UniProt Q00613 1-529); conditions: protein: recombinant; tags: N-terminal GST; chain copies: 3; dsDNA, one strand shown
# Sequence of HSF1 (Q00613 whole entry): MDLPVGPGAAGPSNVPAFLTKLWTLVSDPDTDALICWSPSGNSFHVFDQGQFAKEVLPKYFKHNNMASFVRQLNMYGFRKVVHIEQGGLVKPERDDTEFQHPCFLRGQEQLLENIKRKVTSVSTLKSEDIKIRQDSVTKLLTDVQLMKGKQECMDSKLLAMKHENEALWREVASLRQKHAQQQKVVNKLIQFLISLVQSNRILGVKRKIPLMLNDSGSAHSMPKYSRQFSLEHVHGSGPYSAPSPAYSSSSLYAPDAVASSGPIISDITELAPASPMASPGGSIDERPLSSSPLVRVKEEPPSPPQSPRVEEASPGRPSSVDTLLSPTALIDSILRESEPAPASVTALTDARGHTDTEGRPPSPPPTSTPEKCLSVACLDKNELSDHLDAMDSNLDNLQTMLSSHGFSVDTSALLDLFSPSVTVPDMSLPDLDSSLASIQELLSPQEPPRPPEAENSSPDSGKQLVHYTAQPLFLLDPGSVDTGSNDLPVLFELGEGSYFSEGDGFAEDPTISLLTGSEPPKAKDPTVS
# In short: as §1
# SPIC = molecular target: T8, SPIC (Homo sapiens, UniProt Q8N5J4 1-248); conditions: protein: recombinant; tags: N-terminal GST; dsDNA, one strand shown
# T8 sequence: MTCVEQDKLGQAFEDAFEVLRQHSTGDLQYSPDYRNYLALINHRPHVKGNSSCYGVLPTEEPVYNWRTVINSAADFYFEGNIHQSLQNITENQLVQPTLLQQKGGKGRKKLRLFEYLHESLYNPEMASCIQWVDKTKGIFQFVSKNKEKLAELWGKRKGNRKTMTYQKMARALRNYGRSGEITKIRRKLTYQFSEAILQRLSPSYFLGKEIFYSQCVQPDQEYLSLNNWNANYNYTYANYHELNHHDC
# In short: as §1
# ELF4 = ELF4 (Homo sapiens, UniProt Q99607 1-663); conditions: protein: recombinant; tags: N-terminal GST; dsDNA, one strand shown
# Sequence of ELF4 (Q99607 whole entry): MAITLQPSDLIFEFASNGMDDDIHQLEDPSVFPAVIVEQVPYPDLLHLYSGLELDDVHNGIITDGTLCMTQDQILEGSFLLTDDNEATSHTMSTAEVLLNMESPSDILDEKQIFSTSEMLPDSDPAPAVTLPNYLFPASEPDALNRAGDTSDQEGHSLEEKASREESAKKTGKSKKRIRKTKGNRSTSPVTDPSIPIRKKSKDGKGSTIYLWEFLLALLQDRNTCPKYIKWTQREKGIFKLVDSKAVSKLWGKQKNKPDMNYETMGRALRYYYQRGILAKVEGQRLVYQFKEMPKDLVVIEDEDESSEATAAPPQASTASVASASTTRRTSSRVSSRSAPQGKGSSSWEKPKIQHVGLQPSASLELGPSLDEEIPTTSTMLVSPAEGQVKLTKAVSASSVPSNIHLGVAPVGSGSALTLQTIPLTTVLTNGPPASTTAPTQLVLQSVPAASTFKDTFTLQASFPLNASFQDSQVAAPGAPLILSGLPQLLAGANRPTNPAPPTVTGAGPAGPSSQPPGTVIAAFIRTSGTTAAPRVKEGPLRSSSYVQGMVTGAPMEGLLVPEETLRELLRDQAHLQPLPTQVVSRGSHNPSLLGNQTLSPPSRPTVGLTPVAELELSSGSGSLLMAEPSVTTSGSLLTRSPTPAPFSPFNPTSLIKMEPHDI
# In short: as §1
# ELK4 = molecular target: T9, ELK4 (Homo sapiens, UniProt P28324-2 1-405); conditions: protein: recombinant; tags: N-terminal GST; dsDNA, one strand shown
# T9 sequence: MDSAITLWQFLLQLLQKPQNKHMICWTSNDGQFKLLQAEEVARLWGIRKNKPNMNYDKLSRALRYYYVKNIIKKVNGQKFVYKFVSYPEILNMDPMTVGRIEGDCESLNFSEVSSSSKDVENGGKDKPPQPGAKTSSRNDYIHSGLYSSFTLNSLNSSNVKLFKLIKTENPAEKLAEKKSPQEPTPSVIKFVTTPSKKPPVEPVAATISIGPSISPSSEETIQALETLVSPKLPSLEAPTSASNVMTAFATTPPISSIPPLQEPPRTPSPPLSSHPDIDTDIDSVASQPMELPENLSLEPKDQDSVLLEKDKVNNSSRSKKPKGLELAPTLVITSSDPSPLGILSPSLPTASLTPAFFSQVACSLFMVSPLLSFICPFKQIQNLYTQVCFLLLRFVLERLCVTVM
# In short: as §1
# ETV2 = molecular target: T10, ETV2 (Homo sapiens, UniProt O00321 1-342); conditions: protein: recombinant; tags: N-terminal GST; dsDNA, one strand shown
# T10 sequence: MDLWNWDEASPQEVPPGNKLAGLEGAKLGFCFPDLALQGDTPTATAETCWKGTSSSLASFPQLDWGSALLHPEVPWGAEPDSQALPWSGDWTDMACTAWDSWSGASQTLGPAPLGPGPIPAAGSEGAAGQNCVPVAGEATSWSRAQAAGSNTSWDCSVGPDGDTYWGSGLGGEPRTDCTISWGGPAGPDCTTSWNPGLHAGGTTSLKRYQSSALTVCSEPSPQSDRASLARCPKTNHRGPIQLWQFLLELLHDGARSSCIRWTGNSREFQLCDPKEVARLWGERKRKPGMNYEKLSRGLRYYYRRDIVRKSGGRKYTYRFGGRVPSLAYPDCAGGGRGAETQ
# In short: as §1
# ELF3 = molecular target: T11, ELF3 (Homo sapiens, UniProt P78545 1-371); conditions: protein: recombinant; tags: N-terminal GST; dsDNA, one strand shown
# T11 sequence: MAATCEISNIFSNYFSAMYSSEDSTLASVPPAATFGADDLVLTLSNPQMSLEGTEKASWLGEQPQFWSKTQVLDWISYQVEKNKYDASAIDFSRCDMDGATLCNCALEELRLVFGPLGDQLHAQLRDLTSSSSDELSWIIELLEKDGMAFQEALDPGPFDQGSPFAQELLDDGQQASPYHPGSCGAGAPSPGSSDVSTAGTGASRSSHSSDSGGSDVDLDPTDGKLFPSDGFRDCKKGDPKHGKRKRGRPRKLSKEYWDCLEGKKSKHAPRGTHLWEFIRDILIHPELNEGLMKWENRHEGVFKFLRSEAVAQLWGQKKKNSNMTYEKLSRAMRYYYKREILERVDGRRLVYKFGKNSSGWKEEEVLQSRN
# In short: as §1
# CRX = CRX (Homo sapiens, UniProt O43186 1-299); conditions: protein: recombinant; tags: N-terminal GST; dsDNA, one strand shown
# Sequence of CRX (O43186 whole entry): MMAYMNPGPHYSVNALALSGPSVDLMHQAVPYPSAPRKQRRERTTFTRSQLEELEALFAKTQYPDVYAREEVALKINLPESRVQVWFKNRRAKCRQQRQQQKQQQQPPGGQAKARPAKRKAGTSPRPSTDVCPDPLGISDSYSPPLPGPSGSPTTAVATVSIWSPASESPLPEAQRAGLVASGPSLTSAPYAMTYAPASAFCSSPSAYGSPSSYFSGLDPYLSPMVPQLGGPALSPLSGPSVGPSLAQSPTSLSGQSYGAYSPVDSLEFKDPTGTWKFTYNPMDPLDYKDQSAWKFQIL
# In short: as §1
# ETV1 = ETV1 (Homo sapiens, UniProt P50549 1-477); conditions: protein: recombinant; tags: N-terminal GST; dsDNA, one strand shown
# Sequence of ETV1 (P50549 whole entry): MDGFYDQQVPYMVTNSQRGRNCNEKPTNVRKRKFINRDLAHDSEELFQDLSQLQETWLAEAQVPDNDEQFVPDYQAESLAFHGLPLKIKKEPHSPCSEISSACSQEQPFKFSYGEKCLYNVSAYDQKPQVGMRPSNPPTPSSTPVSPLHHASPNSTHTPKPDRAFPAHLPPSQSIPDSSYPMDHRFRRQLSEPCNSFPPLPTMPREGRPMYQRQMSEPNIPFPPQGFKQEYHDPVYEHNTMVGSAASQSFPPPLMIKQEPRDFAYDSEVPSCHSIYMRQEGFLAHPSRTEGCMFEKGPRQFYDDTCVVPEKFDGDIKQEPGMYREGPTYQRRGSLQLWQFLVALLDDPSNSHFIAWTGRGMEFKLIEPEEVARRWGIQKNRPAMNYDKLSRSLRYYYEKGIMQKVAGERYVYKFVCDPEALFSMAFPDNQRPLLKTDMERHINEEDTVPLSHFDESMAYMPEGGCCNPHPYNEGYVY
# In short: as §1
sequence,measurement,setting,value
GTTTTT,binding signal,FLI1,"1.31 fold enrichment (6-mer frequency, TF over GST control)"
same,binding signal,ELK1,"1.19 fold enrichment (6-mer frequency, TF over GST control)"
same,binding signal,GABPA,"1.4 fold enrichment (6-mer frequency, TF over GST control)"
same,binding signal,ERG,"1.17 fold enrichment (6-mer frequency, TF over GST control)"
same,binding signal,ELF1,"1.34 fold enrichment (6-mer frequency, TF over GST control)"
same,binding signal,EHF,"1.38 fold enrichment (6-mer frequency, TF over GST control)"
same,binding signal,SPI1,"1.42 fold enrichment (6-mer frequency, TF over GST control)"
same,binding signal,SPIB,"1.36 fold enrichment (6-mer frequency, TF over GST control)"
same,binding signal,ELK3,"1.51 fold enrichment (6-mer frequency, TF over GST control)"
same,binding signal,FEV,"1.23 fold enrichment (6-mer frequency, TF over GST control)"
same,binding signal,ETV5,"1.31 fold enrichment (6-mer frequency, TF over GST control)"
same,binding signal,HSF1,"1.21 fold enrichment (6-mer frequency, TF over GST control)"
same,binding signal,SPIC,"1.41 fold enrichment (6-mer frequency, TF over GST control)"
same,binding signal,ELF4,"1.33 fold enrichment (6-mer frequency, TF over GST control)"
same,binding signal,ELK4,"1.32 fold enrichment (6-mer frequency, TF over GST control)"
same,binding signal,ETV2,"1.38 fold enrichment (6-mer frequency, TF over GST control)"
same,binding signal,ELF3,"1.29 fold enrichment (6-mer frequency, TF over GST control)"
same,binding signal,CRX,"1.13 fold enrichment (6-mer frequency, TF over GST control)"
same,binding signal,ETV1,"1.24 fold enrichment (6-mer frequency, TF over GST control)"
